Measured values from PubChem BioAssay (EPA / NIEHS).
Records with an inconclusive call do not appear. Activity calls are given as the source filed them. Rule for the calls: active = hit-call score of the fitted dose curve at least 0.9, where 1 is the maximum; inconclusive = response in the unintended direction; inactive = score below 0.9.

These compounds were tested on Glyceraldehyde-3-phosphate dehydrogenase (Homo sapiens) (UniProt P04406) (assay: CLD_GAPDH_48hr: CellzDirect (CLD) Gene Expression Assay for Baseline Control (Glyceraldehyde 3-phosphate dehydrogenase) at 48 hours (AID 2283706);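 note: active means higher GAPDH mRNA than DMSO vehicle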).
Glyceraldehyde-3-phosphate dehydrogenase (Homo sapiens), sequence (P04406 whole entry, looked up): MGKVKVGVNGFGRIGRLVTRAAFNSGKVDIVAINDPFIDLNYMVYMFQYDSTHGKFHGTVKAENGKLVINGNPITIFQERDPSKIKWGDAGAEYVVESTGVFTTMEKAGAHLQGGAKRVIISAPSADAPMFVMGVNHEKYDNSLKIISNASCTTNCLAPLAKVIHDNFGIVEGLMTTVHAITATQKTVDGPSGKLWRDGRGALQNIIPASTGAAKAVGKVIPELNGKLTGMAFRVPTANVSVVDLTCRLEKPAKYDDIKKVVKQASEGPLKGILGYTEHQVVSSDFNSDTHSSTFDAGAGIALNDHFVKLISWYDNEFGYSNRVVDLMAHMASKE
Procedure: CLD_48hr is a cell-based, multiplexed-readout assay that uses hepatocyte, a human liver primary cell, with measurements taken at 48 hours after chemical dosing in a 96-well plate.CLD_GAPDH_48hr is one of 16 assay component(s) measured or calculated from the CLD_48hr assay. It is designed to make measurements of mRNA induction, a form of inducible reporter, as detected with chemiluminescence signals by Quantitative Nuclease Protection Assay (qNPA) technology.Data from the assay component CLD_GAPDH_48hr was analyzed at the endpoint, CLD_GAPDH_48hr, in the positive analysis fitting direction relative to DMSO as the negative control and baseline of activity. Using a type of inducible reporter, gain-of-signal activity can be used to understand changes in the reporter gene as they relate to the gene GAPDH. Furthermore, this assay endpoint can be referred to as a secondary readout, because this assay has produced multiple assay endpoints where this one serves a background control function. To generalize the intended target to other relatable targets, this assay endpoint is annotated to the background measurement intended target family, where subfamily is baseline control.
Human hepatocyte cultures were treated daily for two consecutive days with fresh dosing solutions containing appropriate concentrations of the 320 ToxCast chemicals (chemical identities were blinded to CellzDirect and other ToxCast collaborators), vehicle control (0.2% DMSO), and positive control inducers as summarized in Table 1. Due to the large number of treatment groups and chemicals examined, the ToxCast chemicals were divided into two groups (spanning two independent cultures of hepatocytes from separate donor preparations (Hu778: ToxCast plates 1 and 2; Hu776: ToxCast plates 3 and 4). Each preparation of human hepatocyte cultures was treated with respective vehicle control, medium only control, set of six positive controls/reference chemicals for the five hepatic receptor pathways, and a subset of eight of the ToxCast chemicals (indoxacarb, pyrithiobac-sodium, norflurazon, cyhalofop-butyl, methomyl, thiram, acetochlor, and propiconazole). These replicate data, coupled with internal replicates designed within the blinded ToxCast chemical library, provided additional data to evaluate interindividual differences between hepatocyte preparations and their potential impact on chemical profiles.Cell morphology and integrity were evaluated using phase-contrast microscopy as an indicator of hepatocyte cell health (Tyson & Green, 1987). Cultures for each treatment group (i.e., media, vehicle [0.2% DMSO], positive control inducers [multiple concentrations], and the ToxCast chemicals [multiple concentrations]) were observed and cell morphology was assessed relative to vehicle control cultures at each harvest time point (0, 6, 24, or 48 h). […] Images were evaluated at the conclusion of the study to assess changes in cell integrity and account for the effects of chemical exposure on uncharacteristic changes in concentration-dependent gene expression profiles. The results from these determinations of apparent cytotoxicity were annotated (yes/no) alongside the corresponding qNPA data for reference.At the conclusion of each treatment period, hepatocyte cultures (96-well) were washed with 1 volume of HBSS, lysed by addition of 25 ul ArrayPlate lysis buffer (HTG, Tucson, AZ), and 70 ul/well of Denaturation Oil, denatured by incubation at 95C for 10 min, and frozen at approximately -70C until analysis by nuclease protection assay (qNPA) (Roberts et al., 2007). For qNPA analysis, cell lysates were thawed at 50C for approximately 30 min, qNPA probes were added, and samples were incubated at 95C for 10 min to begin the detection process by denaturing the target RNA, dissociating the duplexes and secondary structure hybridization. At the conclusion of the hybridization period, S1 nuclease reagent was added to each sample to digest all nonprotected nucleotides at 50C for 60-90 min. […]

SMILES	outcome
O=C(O)COc1nc(Cl)c(Cl)cc1Cl	inactive
CCCCC(CC)COC(=O)c1ccccc1C(=O)OCC(CC)CCCC (configuration not stated)	inactive
CNC(=O)ON=CC(C)(C)SC	inactive
CCON=C(CC)C1=C(O)CC(c2c(C)cc(C)cc2C)CC1=O (configuration not stated)	inactive
CCCCNC(=O)OCC#CI	inactive
N#Cc1cc(Br)c(O)c(Br)c1	inactive
CCNc1nc(Cl)nc(NCC)n1	inactive
COc1nc(C)nc(NC(=O)NS(=O)(=O)c2ccccc2Cl)n1	inactive
CC(Oc1ccc(Cl)cc1Cl)C(=O)O (configuration not stated)	inactive
CCNc1nc(Cl)nc(NC(C)C)n1	inactive
CC(C)(C)c1ccc(CSc2cnn(C(C)(C)C)c(=O)c2Cl)cc1	inactive
CCCCOC(=O)c1ccccc1C(=O)OCCCC	inactive
CCCCNC(=O)n1c(NC(=O)OC)nc2ccccc21	inactive
CCOC(=O)CC(SP(=S)(OC)OC)C(=O)OCC (configuration not stated)	inactive
CNC(=S)S	inactive
COC(=O)C(C)Oc1ccc(Oc2ccc(Cl)cc2Cl)cc1 (configuration not stated)	inactive
C=CC1(C)OC(=O)N(c2cc(Cl)cc(Cl)c2)C1=O (configuration not stated)	inactive
CN(C)C(=S)SSC(=S)N(C)C	inactive
CC1COC(Cn2cncn2)(c2ccc(Oc3ccc(Cl)cc3)cc2Cl)O1 (configuration not stated)	inactive
Cc1ccc(-c2c(Cl)nc(C#N)n2S(=O)(=O)N(C)C)cc1	inactive
COP(=S)(OC)Oc1nc(Cl)c(Cl)cc1Cl	inactive
N#Cc1nn(-c2c(Cl)cc(C(F)(F)F)cc2Cl)c(N)c1S(=O)C(F)(F)F (configuration not stated)	inactive
